Data: PubChem BioAssay (EPA / NIEHS)
Results filed as inconclusive are left out. Active and inactive are the calls of the source. The calls were made as follows, unless noted: active = hit-call score of the fitted dose curve at least 0.9, where 1 is the maximum; inactive = score below 0.9.

Tests used:
[1] = biological target: Nuclear respiratory factor 1 (Homo sapiens) (UniProt Q16656); test: ATG_NRF1_CIS: Attagene CIS-FACTORIAL HepG2 Assay for human Nuclear Respiratory Factor 1 (NRF1) Orphan Gene (AID 2282987); details: HepG2 NRF1 cis-element reporter, Attagene multiplex; actives raise or lower the signal
Nuclear respiratory factor 1 (Homo sapiens), sequence (Q16656 whole entry, looked up, the tested form may be a part): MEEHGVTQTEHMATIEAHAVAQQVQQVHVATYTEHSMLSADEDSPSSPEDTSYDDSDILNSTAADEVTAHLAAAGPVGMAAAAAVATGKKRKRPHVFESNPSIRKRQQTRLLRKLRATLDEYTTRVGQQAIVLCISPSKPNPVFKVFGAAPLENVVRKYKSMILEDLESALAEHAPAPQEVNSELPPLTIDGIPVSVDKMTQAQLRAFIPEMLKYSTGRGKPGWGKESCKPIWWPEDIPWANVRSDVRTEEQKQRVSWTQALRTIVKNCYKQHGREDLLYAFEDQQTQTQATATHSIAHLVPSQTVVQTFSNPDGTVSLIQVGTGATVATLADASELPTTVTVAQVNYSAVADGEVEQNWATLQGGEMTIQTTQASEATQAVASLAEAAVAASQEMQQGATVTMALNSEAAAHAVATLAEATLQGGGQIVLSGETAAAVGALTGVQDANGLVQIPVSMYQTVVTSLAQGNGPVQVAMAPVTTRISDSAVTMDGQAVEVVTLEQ
Summary of the method: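 Fluorescence intensity of labelled reporter cDNA fragments, resolved by capillary electrophoresis, served as readout for NRF1 cis-element activity. Transiently transfected HepG2 cells were dosed for 24 hours; activity in either direction was fitted against DMSO negative control.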

[2] = ATG_NFI_CIS: Attagene CIS-FACTORIAL HepG2 Assay for human Nuclear Factor I (NFI) (AID 2282989); details: HepG2 cis-regulatory reporter, NFI response element transcription; actives raise or lower the signal
Summary of the method: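 Reporter transcription driven by endogenous transcription factors in HepG2 cells; 24 h treatment. Quantitation by labelled RT-PCR fragments on capillary electrophoresis, gain- or loss-of-signal relative to DMSO.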

[3] = biological target: Myc proto-oncogene protein (Homo sapiens) (UniProt P01106); test: ATG_Myc_CIS: Attagene CIS-FACTORIAL HepG2 Assay for human Myelocytomatosis (Myc) Proto-Oncogene Transcription Factor (AID 2282990); details: HepG2, Attagene cis-reporter transcription factor activity; actives raise or lower the signal
Myc proto-oncogene protein (Homo sapiens), sequence (P01106 whole entry, looked up): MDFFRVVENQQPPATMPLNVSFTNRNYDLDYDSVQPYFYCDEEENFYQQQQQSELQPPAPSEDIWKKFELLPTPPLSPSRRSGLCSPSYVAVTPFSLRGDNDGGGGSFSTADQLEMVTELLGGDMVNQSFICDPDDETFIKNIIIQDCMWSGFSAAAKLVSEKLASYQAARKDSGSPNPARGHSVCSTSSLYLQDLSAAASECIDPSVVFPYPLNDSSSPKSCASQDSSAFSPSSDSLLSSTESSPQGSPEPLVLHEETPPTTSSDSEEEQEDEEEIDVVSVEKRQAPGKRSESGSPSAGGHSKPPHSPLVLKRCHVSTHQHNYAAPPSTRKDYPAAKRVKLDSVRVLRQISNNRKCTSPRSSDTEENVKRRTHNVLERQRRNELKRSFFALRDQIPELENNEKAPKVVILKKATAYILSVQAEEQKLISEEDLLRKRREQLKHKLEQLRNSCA
Summary of the method: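 Transiently transfected HepG2 cells bearing cis-promoter reporter units for endogenous transcription factors; 24 h exposure. Reporter mRNA measured by RT-PCR, 6-FAM primer extension, HpaI cut and capillary electrophoresis; bidirectional fit relative to DMSO.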

[4] = ATG_NF_kB_CIS: Attagene CIS-FACTORIAL HepG2 Assay for human Nuclear Factor Kappa B (NF-kB) (AID 2282991); details: HepG2 Attagene cis-factorial NF-kB reporter mRNA; actives raise or lower the signal
Summary of the method: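 Endogenous transcription factor activity in HepG2 was captured via cis-regulated reporter constructs; after 24 h dosing, reporter mRNA was reverse-transcribed, amplified, fluorescently labelled and sized by capillary electrophoresis, with activity fitted bidirectionally relative to DMSO.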

[5] = ATG_NRF2_ARE_CIS: Attagene CIS-FACTORIAL HepG2 Assay for human Nuclear Factor Erythroid 2 Related Factor 2 (NFR2) response to Antioxidant Response Elements (ARE) (AID 2282992); details: HepG2 Attagene ARE/NRF2 reporter, transcription factor activity; actives raise or lower the signal;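 as to AC50: reporter mRNA level measured by RT-PCR and capillary electrophoresis fluorescence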
Summary of the method: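 Readout: reporter mRNA quantified by RT-PCR plus FAM-labelled primer extension, HpaI digestion and capillary electrophoresis, 24 h after dosing transfected HepG2 cells. Gain or loss of signal is fitted bidirectionally against DMSO baseline.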

[6] = ATG_Oct_MLP_CIS: Attagene CIS-FACTORIAL HepG2 Assay for human Octamer-Binding Transcription Factor (Oct) (AID 2282993); details: HepG2 Attagene cis-factorial Oct reporter, mRNA; actives raise or lower the signal
Summary of the method: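 Transfected HepG2 cells, 24 h treatment. Reporter mRNA quantified by RT-PCR–capillary electrophoresis; bidirectional fitting against DMSO.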

[7] = BSK_3C_TissueFactor: BioMAP Diversity Plus: 3C Assay for Tissue Factor Biomarker Activity (AID 2282997); details: BioMAP 3C HUVEC, tissue factor biomarker readout; actives raise or lower the signal
Summary of the method: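 Tissue Factor measured by ELISA, 24 h after treatment of primary HUVEC in the BioMAP 3C setting.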

[8] = BSK_3C_uPAR: BioMAP Diversity Plus: 3C Assay for Urokinase-type plasminogen activator receptor (uPAR) Biomarker Activity (AID 2282998); details: BioMAP 3C HUVEC, uPAR biomarker ELISA; actives raise or lower the signal
Summary of the method: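 Readout: ELISA for surface uPAR. System: human umbilical vein endothelial primary cells, 24 h after chemical exposure. Analysis: bidirectional fit, DMSO baseline.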

[9] = BSK_3C_VCAM1: BioMAP Diversity Plus: 3C Assay for Vascular cell adhesion molecule 1 (VCAM1) Biomarker Activity (AID 2282999); details: BioMAP 3C HUVEC, VCAM1 ELISA, cytokine-stimulated; actives raise or lower the signal
Summary of the method: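 HUVEC primary cells, 24 h compound exposure; VCAM-1 by ELISA; gain/loss of signal fitted bidirectionally vs DMSO baseline.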

[10] = BSK_4H_Eotaxin3: BioMAP Diversity Plus: 4H Assay for Eotaxin 3 Biomarker Activity (AID 2283000); details: primary human endothelial cells (HUVEC); actives raise or lower the signal;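 also: CCL26 protein level quantified by ELISA in parallel with SRB cytotoxicity check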
Summary of the method: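 Eotaxin-3 (CCL26) levels were measured by ELISA in HUVEC primary cultures 24 h post-dosing. Gain or loss of signal was fitted in both directions, with DMSO serving as baseline and negative control.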

[11] = biological target: human Peroxisome Proliferator-activated Receptor delta (PPARd), PPARD (gene 5467) (UniProt Q03181); test: ATG_PPARd_TRANS: Attagene TRANS-FACTORIAL HepG2 Assay for human Peroxisome Proliferator-activated Receptor delta (PPARd) (AID 2283002; active = hit-call score of the fitted dose curve at least 0.9, where 1 is the maximum)
human Peroxisome Proliferator-activated Receptor delta (PPARd), PPARD (gene 5467), sequence (Q03181 whole entry, looked up, the tested form may be a part): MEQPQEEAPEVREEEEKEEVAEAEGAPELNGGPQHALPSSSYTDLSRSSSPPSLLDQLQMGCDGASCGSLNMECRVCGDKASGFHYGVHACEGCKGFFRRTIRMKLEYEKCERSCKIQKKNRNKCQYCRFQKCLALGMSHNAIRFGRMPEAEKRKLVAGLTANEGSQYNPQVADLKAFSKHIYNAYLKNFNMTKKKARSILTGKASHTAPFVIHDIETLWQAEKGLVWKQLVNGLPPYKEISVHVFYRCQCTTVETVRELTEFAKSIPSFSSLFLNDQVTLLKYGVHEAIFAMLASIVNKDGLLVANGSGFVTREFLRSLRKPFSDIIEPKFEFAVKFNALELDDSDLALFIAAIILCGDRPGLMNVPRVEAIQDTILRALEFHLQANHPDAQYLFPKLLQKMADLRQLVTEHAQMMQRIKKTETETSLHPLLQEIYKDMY
Summary of the method: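 HepG2 cells transiently transfected with GAL4-UAS multiplexed reporter units driven by exogenous chimeric NR-GAL4 proteins; 24 h compound exposure. Reporter mRNA measured by RT-PCR, 6-FAM primer extension, HpaI digestion and capillary electrophoresis; gain of signal fitted relative to DMSO.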

[12] = read-out: Intercellular Adhesion Molecule 1 (ICAM1), ICAM1 (gene 3383); test: BSK_3C_ICAM1: BioMAP Diversity Plus: 3C Assay for Intercellular Adhesion Molecule 1 (ICAM1) Biomarker Activity (AID 2283003); details: primary human endothelial cells (HUVEC); actives raise or lower the signal
Summary of the method: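 ELISA readout of ICAM1 in human umbilical vein endothelial cells in the 3C system, taken 24 h post-dose. Gain or loss of signal versus DMSO was fitted in both directions, with SRB total-protein staining run in parallel.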

[13] = biological target: Peroxisome proliferator-activated receptor gamma (Homo sapiens) (UniProt P37231); test: ATG_PPARg_TRANS: Attagene TRANS-FACTORIAL HepG2 Assay for human Peroxisome Proliferator-activated Receptor-gamma (PPARg) (AID 2283007; active = hit-call score of the fitted dose curve at least 0.9, where 1 is the maximum)
Peroxisome proliferator-activated receptor gamma (Homo sapiens), sequence (P37231 whole entry, looked up, the tested form may be a part): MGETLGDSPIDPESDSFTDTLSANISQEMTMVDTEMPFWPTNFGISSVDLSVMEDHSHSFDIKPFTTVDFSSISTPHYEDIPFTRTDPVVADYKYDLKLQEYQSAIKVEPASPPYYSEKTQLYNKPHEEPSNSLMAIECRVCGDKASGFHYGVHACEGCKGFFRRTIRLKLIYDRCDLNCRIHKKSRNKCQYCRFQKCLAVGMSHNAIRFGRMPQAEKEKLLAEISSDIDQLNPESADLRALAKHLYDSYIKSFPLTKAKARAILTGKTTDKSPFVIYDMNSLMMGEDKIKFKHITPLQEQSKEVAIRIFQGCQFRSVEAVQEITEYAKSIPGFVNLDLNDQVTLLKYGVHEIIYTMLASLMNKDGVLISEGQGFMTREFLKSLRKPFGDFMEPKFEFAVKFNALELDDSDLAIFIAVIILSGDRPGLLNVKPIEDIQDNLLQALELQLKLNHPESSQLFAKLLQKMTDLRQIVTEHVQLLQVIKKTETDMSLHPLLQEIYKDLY
Summary of the method: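 A TRANS-format multiplexed reporter assay measures activity of an exogenous chimeric NR-Gal4 protein in HepG2 cells. After 24 h of chemical exposure, reporter transcripts are amplified, fluorescently labelled and sized by capillary electrophoresis, with gain of signal scored against DMSO.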

[14] = biological target: Nuclear receptor subfamily 1 group I member 2 (Homo sapiens) (UniProt O75469); test: ATG_PXR_TRANS: Attagene TRANS-FACTORIAL HepG2 Assay for human Pregnane X Receptor (PXR) (AID 2283008; active = hit-call score of the fitted dose curve at least 0.9, where 1 is the maximum)
Nuclear receptor subfamily 1 group I member 2 (Homo sapiens), sequence (O75469 whole entry, looked up, the tested form may be a part): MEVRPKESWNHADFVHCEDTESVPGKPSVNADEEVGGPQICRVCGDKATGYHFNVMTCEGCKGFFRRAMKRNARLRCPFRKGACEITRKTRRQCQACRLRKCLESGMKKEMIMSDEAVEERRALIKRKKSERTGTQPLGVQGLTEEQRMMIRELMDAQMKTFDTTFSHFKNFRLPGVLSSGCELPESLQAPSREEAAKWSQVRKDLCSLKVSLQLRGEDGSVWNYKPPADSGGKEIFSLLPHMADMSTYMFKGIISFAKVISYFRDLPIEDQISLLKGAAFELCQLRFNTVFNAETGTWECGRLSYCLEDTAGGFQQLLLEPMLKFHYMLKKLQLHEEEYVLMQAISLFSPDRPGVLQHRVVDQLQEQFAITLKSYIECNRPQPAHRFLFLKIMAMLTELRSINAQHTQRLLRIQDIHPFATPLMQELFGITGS
Summary of the method: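 Trans-factorial format: exogenous NR-Gal4 fusion activity, not endogenous factor, in transfected human HepG2 liver cells. After 24 h dosing, RNA isolated, reverse-transcribed, amplified and resolved by capillary electrophoresis; induction scored versus DMSO.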

[15] = biological target: Cellular tumor antigen p53 (Homo sapiens) (UniProt P04637); test: ATG_p53_CIS: Attagene CIS-FACTORIAL HepG2 Assay for human p53 Transcription Factor (AID 2282994); details: HepG2 p53 cis-element reporter, Attagene mRNA; actives raise or lower the signal
Cellular tumor antigen p53 (Homo sapiens), sequence (P04637 whole entry, looked up): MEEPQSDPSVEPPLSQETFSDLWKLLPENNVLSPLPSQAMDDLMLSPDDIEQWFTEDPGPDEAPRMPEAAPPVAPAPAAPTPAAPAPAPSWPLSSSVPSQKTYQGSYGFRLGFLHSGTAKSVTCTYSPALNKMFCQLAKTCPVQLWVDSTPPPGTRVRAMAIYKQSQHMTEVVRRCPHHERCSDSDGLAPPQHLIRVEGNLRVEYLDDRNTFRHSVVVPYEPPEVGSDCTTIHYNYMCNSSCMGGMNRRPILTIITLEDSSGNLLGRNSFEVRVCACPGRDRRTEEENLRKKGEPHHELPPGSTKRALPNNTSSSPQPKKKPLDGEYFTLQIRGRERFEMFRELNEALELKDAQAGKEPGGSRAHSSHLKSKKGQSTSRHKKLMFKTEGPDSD
Summary of the method: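 Read-out: reporter mRNA by RT-PCR plus capillary electrophoresis with fluorescence detection. Human HepG2 liver cells carried transfected multi-reporter cis-element constructs, dosed 24 h. Gain or loss of signal fitted bidirectionally against DMSO control.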

[16] = biological target: human Peroxisome Proliferator-activated Receptor alpha (PPARa), PPARA (gene 5465) (UniProt Q07869); test: ATG_PPARa_TRANS: Attagene TRANS-FACTORIAL HepG2 Assay for human Peroxisome Proliferator-activated Receptor alpha (PPARa) (AID 2283001; active = hit-call score of the fitted dose curve at least 0.9, where 1 is the maximum)
human Peroxisome Proliferator-activated Receptor alpha (PPARa), PPARA (gene 5465), sequence (Q07869 whole entry, looked up): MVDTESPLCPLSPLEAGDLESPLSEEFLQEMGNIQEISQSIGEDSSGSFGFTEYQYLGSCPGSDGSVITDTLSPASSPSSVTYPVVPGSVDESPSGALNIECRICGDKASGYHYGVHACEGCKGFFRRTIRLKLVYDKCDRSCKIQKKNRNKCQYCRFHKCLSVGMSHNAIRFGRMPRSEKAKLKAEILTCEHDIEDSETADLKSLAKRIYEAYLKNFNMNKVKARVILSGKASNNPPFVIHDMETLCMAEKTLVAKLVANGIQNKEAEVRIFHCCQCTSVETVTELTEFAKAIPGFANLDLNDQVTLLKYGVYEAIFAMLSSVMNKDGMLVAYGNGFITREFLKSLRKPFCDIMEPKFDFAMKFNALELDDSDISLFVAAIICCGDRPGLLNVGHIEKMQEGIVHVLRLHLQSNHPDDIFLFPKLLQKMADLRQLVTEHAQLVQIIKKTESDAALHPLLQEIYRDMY
Summary of the method: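 HepG2, transient MRTU transfection, 24 h treatment. RT-PCR → FAM labelling → capillary electrophoresis. Fit vs DMSO, positive direction.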

[17] = BSK_3C_Proliferation: Cell Proliferation Assessment in the BioMAP Diversity Plus: 3C Assay (AID 2283006); details: primary human endothelial cells (HUVEC)
Summary of the method: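 Proliferation as total protein: sulforhodamine B (0.1%) stain of TCA-fixed subconfluent human umbilical vein endothelial cells, absorbance 560 nm, 48 h after dosing. Activity fitted in both directions against DMSO baseline.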

[18] = biological target: human Retinoic Acid Receptor gamma (RARg), RARG (gene 5916) (UniProt P13631); test: ATG_RARg_TRANS: Attagene TRANS-FACTORIAL HepG2 Assay for human Retinoic Acid Receptor gamma (RARg) (AID 2283009; active = hit-call score of the fitted dose curve at least 0.9, where 1 is the maximum)
human Retinoic Acid Receptor gamma (RARg), RARG (gene 5916), sequence (P13631 whole entry, looked up, the tested form may be a part): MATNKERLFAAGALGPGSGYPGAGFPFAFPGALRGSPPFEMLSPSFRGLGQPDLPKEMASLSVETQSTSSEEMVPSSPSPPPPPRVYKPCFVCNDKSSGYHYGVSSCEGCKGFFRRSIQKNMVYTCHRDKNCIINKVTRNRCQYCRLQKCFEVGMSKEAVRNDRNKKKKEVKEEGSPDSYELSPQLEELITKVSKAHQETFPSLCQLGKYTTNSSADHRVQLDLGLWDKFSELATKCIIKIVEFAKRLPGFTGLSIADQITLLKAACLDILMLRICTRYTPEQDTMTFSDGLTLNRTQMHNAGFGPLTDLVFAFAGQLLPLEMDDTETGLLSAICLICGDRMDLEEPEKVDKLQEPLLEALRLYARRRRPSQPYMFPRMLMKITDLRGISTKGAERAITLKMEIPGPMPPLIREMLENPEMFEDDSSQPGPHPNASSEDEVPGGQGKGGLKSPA
Summary of the method: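 Transactivation of exogenous RARg-Gal4 fusion measured as reporter transcript induction after 24 h in transfected HepG2 cells. RNA reverse-transcribed, amplified, fluorescently labeled and resolved by capillary electrophoresis; increase relative to DMSO.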

[19] = biological target: human Retinoic Acid Receptor beta (RARb), RARB (gene 5915) (UniProt P10826); test: ATG_RARb_TRANS: Attagene TRANS-FACTORIAL HepG2 Assay for human Retinoic Acid Receptor beta (AID 2283004; active = hit-call score of the fitted dose curve at least 0.9, where 1 is the maximum)
human Retinoic Acid Receptor beta (RARb), RARB (gene 5915), sequence (P10826 whole entry, looked up, the tested form may be a part): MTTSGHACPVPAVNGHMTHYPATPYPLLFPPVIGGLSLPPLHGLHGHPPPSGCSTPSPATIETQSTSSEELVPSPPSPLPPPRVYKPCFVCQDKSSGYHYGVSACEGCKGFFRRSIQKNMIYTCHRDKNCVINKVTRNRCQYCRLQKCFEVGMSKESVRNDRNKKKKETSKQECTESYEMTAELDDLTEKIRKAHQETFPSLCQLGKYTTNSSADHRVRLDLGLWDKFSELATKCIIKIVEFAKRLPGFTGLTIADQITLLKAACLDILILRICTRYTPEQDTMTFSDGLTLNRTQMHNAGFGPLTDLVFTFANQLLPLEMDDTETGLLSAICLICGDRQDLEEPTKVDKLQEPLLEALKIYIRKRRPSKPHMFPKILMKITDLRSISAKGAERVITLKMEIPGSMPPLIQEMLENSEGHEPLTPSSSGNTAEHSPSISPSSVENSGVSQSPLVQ
Summary of the method: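 HepG2 cells were transiently transfected with GAL4-UAS reporter units that report activity of exogenous chimeric NR-Gal4 proteins, then exposed to compound for 24 h. Reporter mRNA was quantified by RT-PCR with capillary electrophoresis fluorescence, as gain of signal over DMSO.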

[20] = biological target: Retinoic acid receptor alpha (Homo sapiens) (UniProt P10276); test: ATG_RARa_TRANS: Attagene TRANS-FACTORIAL HepG2 Assay for human Retinoic Acid Receptor alpha (RARa) (AID 2283005; active = hit-call score of the fitted dose curve at least 0.9, where 1 is the maximum)
Retinoic acid receptor alpha (Homo sapiens), sequence (P10276 whole entry, looked up, the tested form may be a part): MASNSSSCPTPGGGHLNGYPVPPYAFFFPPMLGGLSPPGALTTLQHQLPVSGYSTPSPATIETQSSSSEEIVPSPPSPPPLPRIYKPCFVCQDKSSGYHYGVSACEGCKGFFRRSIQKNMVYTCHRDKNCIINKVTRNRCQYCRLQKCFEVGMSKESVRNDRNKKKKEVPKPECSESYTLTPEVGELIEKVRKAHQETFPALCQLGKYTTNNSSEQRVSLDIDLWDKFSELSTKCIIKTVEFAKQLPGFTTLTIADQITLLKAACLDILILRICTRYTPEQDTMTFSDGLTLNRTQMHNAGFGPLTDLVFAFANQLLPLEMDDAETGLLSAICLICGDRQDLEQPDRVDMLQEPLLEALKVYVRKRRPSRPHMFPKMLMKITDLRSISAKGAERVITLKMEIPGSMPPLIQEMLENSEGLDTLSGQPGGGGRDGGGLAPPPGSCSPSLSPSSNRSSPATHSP
Summary of the method: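 HepG2 transiently transfected with multiplex GAL4-UAS reporter units including a human RARa–GAL4 chimera; 24 h compound exposure. Reporter mRNA quantified by RT-PCR, 6-FAM labeling and capillary electrophoresis; gain of signal versus DMSO.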

Measured: AC50

CCCCNc1ccccc1
not listed: [15] | [16] | [17] | [18] | [19] | [20]
inactive: all other assays above

OCC(F)(F)C(F)(F)C(F)(F)C(F)F
not listed: [6] | [7] | [19] | [20]
inactive: all other assays above

CC(C)c1ccccc1N
inactive: [1] | [2] | [3] | [4] | [5] | [6] | [15] | [16] | [19] | [13] | [14]

c1ccc(B(c2ccccc2)c2ccccc2)cc1
active: [2] 26.7 µM | [5] 33.9 µM | [6] 43.3 µM | [13] 33.9 µM | [14] 4.69 µM
inactive: [1] | [3] | [4] | [11]

OCC(F)(F)C(F)(F)C(F)(F)F
not listed: [9] | [15] | [17]
inactive: all other assays above

FC(F)(Br)C(F)(F)C(F)(F)C(F)(F)C(F)(F)C(F)(F)Br
not listed: [6] | [7] | [9] | [16] | [18] | [19] | [20]
inactive: all other assays above
